The supplement of paper PMC8387472

Assays:
Experiment in all cases: fraction of 1-bp insertions among edited reads; higher = more 1-bp insertion outcomes
Conditions in all cases: mESC; 2uM; 72 h treatment, harvest day 5
[1] = compound: CCn1c(=O)c(-c2ccc(Cl)cc2Cl)cc2cnc(Nc3ccc(N4CCNCC4)c(F)c3)nc21
[2] = compound: CNc1ccc([N+](=O)[O-])c(Nc2ccc3[nH]ncc3c2)n1
[3] = compound: CO[C@H]1/C=C/O[C@@]2(C)Oc3c(C)c(O)c4c(O)c(c(/C=N/N5CCN(C6CCCC6)CC5)c(O)c4c3C2=O)NC(=O)/C(C)=C\C=C\[C@H](C)[C@H](O)[C@@H](C)[C@@H](O)[C@@H](C)[C@H](OC(C)=O)[C@@H]1C [Rifapentine]
[4] = compound: COc1ccccc1-c1cc(Nc2cccc(CS(N)(=O)=O)c2)ncn1
[5] = compound: C[C@@H]1CN(CC(=O)Nc2ccc3c(c2)Cc2cccc(-c4cc(=O)cc(N5CCOCC5)o4)c2S3)C[C@H](C)O1
[6] = compound: Cc1cc(C)nc(SCC(=O)Nc2ncc(Cc3cccc4ccccc34)s2)n1
[7] = compound: Cc1ccc(C(=O)NCCCCCC(=O)Nc2ccccc2N)cc1
[8] = compound: Cc1cccc(CC(=O)N2CCc3c2ccc(-c2cn(C)c4ncnc(N)c24)c3F)n1
[9] = compound: NC(=O)c1ccc2nc(-c3ccc(Oc4ccc(Cl)cc4)cc3)[nH]c2c1 [Chk 2 inhibitor II (BML-277)]
[10] = compound: Nc1cc(F)ccc1NC(=O)c1ccc(CNC(=O)/C=C/c2cccnc2)cc1 [Tucidinostat (Chidamide)]
[11] = compound: Nc1nc2[nH]cc(CCc3ccc(C(=O)N[C@@H](CCC(=O)O)C(=O)O)cc3)c2c(=O)[nH]1 [Pemetrexed]
[12] = compound: Nc1ncnc2c1c(-c1cnc3[nH]ccc3c1)nn2C1CCCC1
[13] = compound: O=C(c1cccc(Cl)c1F)N1CCN(Cc2cccc(Nc3nccs3)n2)CC1
[14] = compound: O=C1Cc2c([nH]c3ccc(Br)cc23)-c2ccccc2N1 [Kenpaullone]
[15] = compound: O=c1c(-c2ccc(O)cc2)coc2cc(O)cc(O)c12 [Genistein]
[16] = compound: O=c1cc(N2CCOCC2)oc2c(-c3ccc4c(c3)OCCO4)csc12
[17] = compound: S=c1[nH]cnc2nc[nH]c12 [Mercaptopurine (6-MP)]
[18] = compound: S=c1nc[nH]c2nc[nH]c12 [6-Mercaptopurine (6-MP) Monohydrate]

Row | Target | fraction of 1-bp insertions among edited reads [1] | fraction of 1-bp insertions among edited reads [2] | fraction of 1-bp insertions among edited reads [3] | fraction of 1-bp insertions among edited reads [4] | fraction of 1-bp insertions among edited reads [5] | fraction of 1-bp insertions among edited reads [6] | fraction of 1-bp insertions among edited reads [7] | fraction of 1-bp insertions among edited reads [8] | fraction of 1-bp insertions among edited reads [9] | fraction of 1-bp insertions among edited reads [10] | fraction of 1-bp insertions among edited reads [11] | fraction of 1-bp insertions among edited reads [12] | fraction of 1-bp insertions among edited reads [13] | fraction of 1-bp insertions among edited reads [14] | fraction of 1-bp insertions among edited reads [15] | fraction of 1-bp insertions among edited reads [16] | fraction of 1-bp insertions among edited reads [17] | fraction of 1-bp insertions among edited reads [18]
1 | 17.0 (DMSO control at this site: 1-bp insertion 0.112, MH deletion 0.348, edited 0.058) CCATAGCGCGATAAATATGACGGCTCATCCTGTATGACGGCTCATCCTGTATCAACTGTCC | 0.166 | 0.165 | 0.136 | 0.158 | 0.354 | 0.14 | 0.15 | 0.124 | 0.14 | 0.168 | 0.0727 | 0.193 | 0.111 | 0.166 | 0.119 | 0.172 | 0.17 | 0.144
2 | 7.0 (DMSO control at this site: 1-bp insertion 0.128, MH deletion 0.374, edited 0.098) TACTCAACCGAGACCTACGCGAACCGAAATCGTATGCCGGTGCGCAAGCAGGGCTGGCGTC | 0.111 | 0.166 | 0.135 | 0.154 | 0.226 | 0.137 | 0.144 | 0.141 | 0.131 | 0.174 | 0.0646 | 0.128 | 0.15 | 0.156 | 0.12 | 0.16 | 0.145 | 0.197
3 | 33.0 (DMSO control at this site: 1-bp insertion 0.008, MH deletion 0.771, edited 0.112) CATTAAGAGCAGCTGCCGGCCCCCAAGTGGACAGAGCTGGCCCTGCTGATTCAACAGTGCA | 0.0229 | 0.0311 | 0.0305 | 0.0177 | 0.036 | 0.0245 | 0.0214 | 0.0211 | 0.0295 | 0.0189 | 0.0161 | 0.0263 | 0.0349 | 0.0243 | 0.0314 | 0.0159 | 0.0358 | 0.0255
4 | 0.0 (DMSO control at this site: 1-bp insertion 0.463, MH deletion 0.339, edited 0.14) AGGATTACCGAGACCTACGCGAACCGAAATCGCTGTCCGGTGCGCAAGCAGGGCTGGCGTC | 0.394 | 0.535 | 0.468 | 0.559 | 0.793 | 0.523 | 0.498 | 0.526 | 0.495 | 0.534 | 0.375 | 0.623 | 0.624 | 0.604 | 0.453 | 0.395 | 0.543 | 0.518
5 | 20.0 (DMSO control at this site: 1-bp insertion 0.349, MH deletion 0.138, edited 0.084) TACAGGTGTAGACTGGTTACGTGGCTGCGGAATTGACTGGTTACGTGGCTGCGGAATTTTG | 0.317 | 0.438 | 0.293 | 0.345 | 0.47 | 0.3 | 0.315 | 0.355 | 0.233 | 0.348 | 0.22 | 0.456 | 0.453 | 0.429 | 0.278 | 0.203 | 0.376 | 0.22
6 | 44.0 (DMSO control at this site: 1-bp insertion 0.181, MH deletion 0.512, edited 0.123) ACACATACCTTCTTCGAGGCAGCCAGCATGATGAGACAGGTCTCCCACAAACACATCGTGT | 0.198 | 0.251 | 0.174 | 0.233 | 0.418 | 0.192 | 0.2 | 0.282 | 0.166 | 0.238 | 0.127 | 0.293 | 0.235 | 0.235 | 0.173 | 0.169 | 0.24 | 0.188
7 | 1.0 (DMSO control at this site: 1-bp insertion 0.521, MH deletion 0.323, edited 0.141) GTGTCACAGTGCACGAGTGACGGGATAATGTGCTGACAGGTAATTGATAGGCTTCCAACTT | 0.545 | 0.665 | 0.573 | 0.628 | 0.8 | 0.594 | 0.577 | 0.588 | 0.594 | 0.605 | 0.486 | 0.73 | 0.653 | 0.673 | 0.54 | 0.552 | 0.591 | 0.6
8 | 28.0 (DMSO control at this site: 1-bp insertion 0.035, MH deletion 0.77, edited 0.142) TGGTTCTTCCTTTGTAGAGAGTGTTCATCTGGGAATCTGGGACTTGGATGAGACAATCATT | 0.029 | 0.0402 | 0.0344 | 0.0432 | 0.078 | 0.0369 | 0.0388 | 0.0456 | 0.0349 | 0.0493 | 0.0369 | 0.0494 | 0.0462 | 0.0461 | 0.032 | 0.0316 | 0.0428 | 0.0506
9 | 47.0 (DMSO control at this site: 1-bp insertion 0.095, MH deletion 0.585, edited 0.118) GAGTGGTCCCGAGCCAGGAACTGTGTGTGTTGCAGGGGGGCAGTAACTCCCCAACTCCCTC | 0.0775 | 0.106 | 0.102 | 0.0993 | 0.269 | 0.0938 | 0.12 | 0.0914 | 0.0791 | 0.14 | 0.0508 | 0.158 | 0.144 | 0.101 | 0.0861 | 0.108 | 0.101 | 0.142
10 | 30.0 (DMSO control at this site: 1-bp insertion 0.074, MH deletion 0.67, edited 0.142) GAGCTGGCATGAGTATTTGTGCCACATGGCTCCCACATGGCTCCACATGCAAGTTTGAAAC | 0.0975 | 0.0866 | 0.0945 | 0.115 | 0.178 | 0.0785 | 0.0713 | 0.111 | 0.0722 | 0.1 | 0.0714 | 0.113 | 0.0986 | 0.0891 | 0.0719 | 0.0702 | 0.0954 | 0.0905
11 | 2.0 (DMSO control at this site: 1-bp insertion 0.364, MH deletion 0.356, edited 0.125) GGTGCCCCCGAGACCTACGCGAACCGAAATCGATGTCCGGTGCGCAAGCAGGGCTGGCGTC | 0.368 | 0.43 | 0.334 | 0.457 | 0.745 | 0.397 | 0.451 | 0.471 | 0.378 | 0.433 | 0.327 | 0.539 | 0.498 | 0.478 | 0.309 | 0.331 | 0.452 | 0.434
12 | 32.0 (DMSO control at this site: 1-bp insertion 0.03, MH deletion 0.85, edited 0.898) AGAAGTCCAGGATCAGGGGGACTGGGGTCGGGAGGGTGGGGCAGGAAGGAAGCCAGAATCA | 0.0112 | 0.0188 | 0.0121 | 0.012 | 0.0185 | 0.018 | 0.0164 | 0.0245 | 0.0134 | 0.0163 | 0.0205 | 0.0205 | 0.0247 | 0.0214 | 0.0197 | 0.0144 | 0.0169 | 0.0198
13 | 31.0 (DMSO control at this site: 1-bp insertion 0.315, MH deletion 0.329, edited 0.026) ACCTCCACAGGCTGGGTGGCCCGGAGGCTGGGCGGCCCGGAGGCTGGGCTGGGCGAGTATC | 0.115 | 0.185 | 0.232 | 0.192 | – | 0.196 | 0.214 | – | – | 0.0994 | 0.0954 | – | 0.127 | 0.173 | 0.102 | 0.138 | 0.178 | 0.208
14 | 42.0 (DMSO control at this site: 1-bp insertion 0.145, MH deletion 0.655, edited 0.132) GGGCTAAACCTATGAGCACAGTAGAACTAAGGGTGGGTGGTGTAGCTAAAGAACTTGACCA | 0.133 | 0.175 | 0.139 | 0.162 | 0.436 | 0.149 | 0.138 | 0.158 | 0.15 | 0.203 | 0.118 | 0.246 | 0.201 | 0.21 | 0.144 | 0.141 | 0.181 | 0.198
15 | 46.0 TTAAGAGCAATGTTCACGCAACTTGAAATTATATCTGTGGTCTTCAAATTGTCTTTTGTCA | – | 0.243 | 0.165 | – | – | – | 0.222 | – | – | 0.178 | 0.309 | 0.0621 | – | – | 0.25 | – | – | 0.17
16 | 26.0 (DMSO control at this site: 1-bp insertion 0.518, MH deletion 0.262, edited 0.026) AGGGCGCGCCCCACGCACTCTGCGGCAAGTCCCTCTGCGGCAAGTCCTCGGCCCGGAAGAC | 0.484 | 0.558 | 0.515 | 0.49 | 0.691 | 0.495 | 0.494 | 0.525 | 0.452 | 0.5 | 0.284 | 0.567 | 0.537 | 0.496 | 0.46 | 0.363 | 0.491 | 0.494
17 | 8.0 GCATGCGTGTTTTGGGACAATGTAGTATACATTTGGGAGGCTCTCAGCTTTTCCCAATAAA | – | – | – | – | – | 0.418 | – | – | – | 0.257 | 0.255 | 0.646 | – | 0.441 | – | – | – | 0.442
18 | 41.0 (DMSO control at this site: 1-bp insertion 0.022, MH deletion 0.754, edited 0.115) AAAGAGACAGCAGGTATGAATCCATCTTCCTGACCCTTGGGACCAGCCGGGGCAGTGAAGC | 0.0239 | 0.0181 | 0.018 | 0.0187 | 0.0495 | 0.0288 | 0.0318 | 0.0382 | 0.0265 | 0.0195 | 0.0232 | 0.0155 | 0.0392 | 0.0338 | 0.0158 | 0.0195 | 0.0292 | 0.0487
19 | 38.0 (DMSO control at this site: 1-bp insertion 0.063, MH deletion 0.487, edited 0.17) GGGCTGGGTGCTAAAATGAGGAGCTCCAAGAAGACTGAGGTGAACCTGGAGGCCCCTGAGC | 0.0578 | 0.0482 | 0.0681 | 0.0731 | 0.178 | 0.0549 | 0.0526 | 0.0567 | 0.0523 | 0.0633 | 0.0448 | 0.104 | 0.0891 | 0.102 | 0.0646 | 0.0742 | 0.0697 | 0.0502
